{"source": "PubChem BioAssay (NCI)", "note": "Compounds without any hit were thinned out: in the full panel of roughly 83,000, 20% have a hit.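 Compound tested at a single concentration for 48 hours in 96-well plates; a percent growth value below 10 was scored as active.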 Unmarked numbers belong to inactive results. The source made the active and inactive calls."}
{"test_system": "UO-31 renal", "assay": "NCI-60 one-dose screen, 48 h (100 = growth as untreated, 0 = no growth, -100 = all killed)", "details": "10 µM unless noted", "experimental": "Growth inhibition of the UO-31 human tumor cell line is measured as a screen for anti-cancer activity. Cells are grown in 96 well plates and exposed to the test compound for 48 hours. Compounds are tested at a single concentration, which is 10^-5 M for most compounds. The reported endpoint is percent growth (GI% or GIPRCNT), where numbers from 0 - 100% represent growth inhibition, and numbers from -100% - 0 represent cell death. For example, a value of 40 represents 60% growth inhibition. A value of 0 means no net growth occurred over the course of the experiment. A value of -40 indicates 40% of cells at the beginning of the experiment died by the end of the experiment. A value of -100 means all cells are dead at the end of the experiment.\nNCI-60 Human Tumor Cell Lines Screen was performed using the standard one-dose NCI protocol, which is described in more detail at https://dtp.cancer.gov/discovery_development/nci-60/default.htm.\nCompounds with GIPRCNT values below 10 were considered active. Activity score was based on GIPRCNT using the following formula: […]\nScore is 0 for GIPRCNT values of 100 or above, 50 for GIPRCNT values of 0, and 100 for GIPRCNT values of -100."}
{"smiles": "CC[C@]1(O)C[C@@H]2CN(Cc3c([nH]c4ccccc34)[C@@](C(=O)OC)(c3cc4c(cc3OC)N(C)[C@H]3[C@@](O)(C(=O)OC)[C@H](OC(C)=O)[C@]5(CC)[C@@H]6C[C@@H]6CN6CC[C@]43[C@@H]65)C2)C1", "growth": "68.5%"}
{"smiles": "CC[C@H](C)[C@@H]1NC(=O)[C@H]([C@@H](C)O)NC(=O)C(Cc2ccccc2)NC(=O)[C@@H]2CCCN2C(=O)C(C(C)C)NC(=O)C(Cc2ccccc2)NC(=O)CNC(=O)[C@@H]2CCCN2C1=O", "note": "(stereo not given in full)", "growth": "36.8%"}
{"smiles": "COc1ccc(S(=O)(=O)Nc2cc(/C=C\\c3cc(OC)c(OC)c(OC)c3)cc(OC)c2OC)cc1OC", "growth": "40.7%"}
{"smiles": "CN(C)c1ccc(/C=C\\N=Nc2ccc(Br)cc2)cc1", "growth": "32.6%"}
{"smiles": "O=C1NCC(c2cc3ccccc3[nH]c2=O)Nc2ccccc21", "note": "(stereo not given)", "growth": "76.8%"}
{"smiles": "N#Cc1ncc(-c2ccc(F)c(F)c2F)c(NC2CCCCCC2)n1", "growth": "68.9%"}
{"smiles": "NC(=O)c1c(NC(=O)c2ccc3c(c2)OCO3)sc2c1CCC(=O)C2", "growth": "-93.4% (active)"}
{"smiles": "O=C(c1ccccc1)C(Cl)C(Cl)c1ccccc1", "note": "(stereo not given)", "growth": "-50.5% (active)"}
{"smiles": "C#CCN1C(=O)/C(=c2\\sc3n(c2=O)NC2C(N=3)N(CC)C(=O)N2CC)c2ccccc21", "note": "(stereo not given)", "growth": "47.9%"}
{"smiles": "COc1ccc(/C=C/C(=O)c2ccc(B(O)O)cc2)cc1O", "growth": "60.8%"}
{"smiles": "O=C1NC(Cc2c[nH]c3ccccc23)C(=O)N1Cc1ccc(Cl)cc1", "note": "(stereo not given)", "growth": "76%"}
{"smiles": "Clc1ccc2c(c1)NC1(CCSc3ccccc31)n1nccc1-2", "note": "(stereo not given)", "growth": "83.5%"}
{"smiles": "Cc1c(C(=O)NCc2ccccc2)[n+](=O)c2cc(F)ccc2n1[O-]", "growth": "39.4%"}
{"smiles": "Cc1ccc(C2=NN(c3ccc(S(N)(=O)=O)cc3)C(c3cn(-c4ccccc4)nc3-c3ccccc3)C2)cc1", "note": "(stereo not given)", "growth": "30.2%"}
{"smiles": "COC1=CC(c2ccc[nH]2)=N/C1=C\\c1[nH]c(C)c(C(=O)CCCCC(=O)Oc2ccc3c(c2)CCC2C3CC[C@]3(C)[C@@H](O)CC[C@@H]23)c1C", "note": "(stereo not given in full)", "growth": "42.7%"}
{"smiles": "O=C(CC(O)c1ccncc1)c1ccccc1", "note": "(stereo not given)", "growth": "49.7%"}
{"smiles": "O=C(CN1CCN(c2cc3c(cc2F)c(=O)c(C(=O)O)cn3C2CC2)CC1)Nc1ccc(C(=O)/C=C/c2ccc(Cl)cc2)cc1", "growth": "94.6%"}
{"smiles": "COc1ccc(/C=C/c2cc(N3CCOCC3)c3cc(F)c(F)cc3n2)cc1OC", "growth": "18.2%"}
{"smiles": "CCCn1c(=S)sc2c(Cl)nc(C)nc21", "growth": "103%"}
{"smiles": "Oc1ccc(N=Cc2ccccc2)cc1", "growth": "77.5%"}
{"smiles": "Cc1cc(C)c2c(=O)[nH]c(SCC(=O)Nc3cccc(S(=O)(=O)N(C)C)c3)nc2n1", "growth": "94.6%"}
{"smiles": "ClC1=C(Cl)C(Cl)=C(Cl)C1=Cc1ccc(Cl)cc1Cl", "growth": "-81.8% (active)"}
{"smiles": "CSc1ccccc1C#C/C=C\\C#Cc1ccccc1N1CCCC1=O", "growth": "23.3%"}
{"smiles": "CN(C)c1ccc(-c2ccc(-c3ccc(C(=N)N)cn3)o2)cc1", "growth": "-69.4% (active)"}
{"smiles": "COc1ccc(Cn2c(SC)nc(=O)n(Cc3ccc(Cl)cc3)c2=O)cc1", "growth": "68.3%"}
{"smiles": "COc1ccc(OC)c(/C=C2\\Oc3cc(OCCN4CCCC4)ccc3C2=O)c1", "growth": "74.1%"}
{"smiles": "O=[N+]([O-])c1c(S(=O)(=O)O)cc2cc(S(=O)(=O)O)ccc2c1[N+](=O)[O-]", "growth": "76.5%"}
{"smiles": "COc1ccc(-c2nc(-c3ccccc3)c(-c3ccccc3)n2C2CC2)cc1OC1CCCCC1", "growth": "62.9%"}
{"smiles": "O=S=Nc1ccc([N+](=O)[O-])cc1", "growth": "78.3%"}
{"smiles": "COc1ccccc1CNCCCN1C(=O)c2ccc3c4c(ccc(c24)C1=O)C(=O)N(CCCNCCCCNCCCCN)C3=O", "growth": "8.57% (active)"}
{"smiles": "CC(C)(C)c1cn2cccc(C(=O)N3CCN(CC(=O)Nc4ccc(Cl)cc4C(=O)c4ccccc4Cl)CC3)c2n1", "growth": "47%"}
{"smiles": "Nc1nc(Cl)c2c(ncn2Cc2ccc(CCl)cc2)n1", "growth": "70.5%"}
{"smiles": "CCn1cc(C2NC(=O)c3cc(F)ccc3N2)c2cccc(Cl)c21", "note": "(stereo not given)", "growth": "42.6%"}
{"smiles": "CCC(c1ccc(OC)cc1)C(CC)c1ccc(OCC[N+](C)(C)C)cc1", "note": "(stereo not given)", "growth": "82.2%"}
{"smiles": "CCC(=O)Nc1ccccc1C#C/C=C\\C#Cc1ccccc1SC", "growth": "21.5%"}
{"smiles": "CC(=O)Nc1nc(C(=O)N2N=C(C)/C(=C/c3ccc(Cl)cc3)C2=O)cs1", "growth": "82.4%"}
{"smiles": "CNC(=O)c1cc(Oc2ccc3c(c2)sc2nc(-c4ccc(Cl)cc4)cn23)ccn1", "growth": "85.7%"}
{"smiles": "CC(Br)C(Br)c1cc2c(cc1Br)OCO2", "note": "(stereo not given)", "growth": "90.7%"}
{"smiles": "COc1cc(C2C=C(C)N=C3SC=CN32)cc(OC)c1OC", "note": "(stereo not given)", "growth": "90%"}
{"smiles": "Cn1c(-c2nonc2NC(=O)c2ccc(F)cc2)nc2ccccc21", "growth": "91.2%"}
